Bioassay records (PubChem BioAssay)
Shown is part of a subset that was picked to be rich in hits.
mHTT CaM bind – mHTT-calmodulin interaction abrogation; AlphaScreen His-mHTT/GST-CaM binding, luminescence; inhibition, % at 15 µM; actives 3.6% (n = 190,000);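 further: 0% = both proteins with DMSO and 100% = one protein alone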
Pf apPOL block – Pf-apPOL DNA polymerase inhibition. actives 0.25% (n = 210,000). Recombinant Pf-apPOL, molecular beacon fluorescence, 1.5 h. AID 1794808. inhibition, % at 10 µM
* hit, by the source's call; / = no result given; ! = not active in a repeat. No stated cut-off is given here; in the data, active means inhibition above about 50%; inactive means the rest.

SMILES	mHTT CaM bind	Pf apPOL block
Cc1cc(C)cc(-n2ccnc(NC(=O)c3ccccn3)c2=O)c1	74*	-16
COc1ccc(N2COc3ccc(OC)cc3C2)cc1	53*	-2
Nc1cc(N)nc(SCC(=O)Nc2ncccn2)n1	3	-2
COc1ccc(-n2nc3c(c2NC(=O)COc2ccc(Cl)cc2)CS(=O)(=O)C3)cc1	-4	-6
CC(C)(C)OC(=O)COc1ccc2c(c1)OC(=CC1=Cc3ccccc3OC1)C2=O	8	-3
O=C(Nc1cnc(N2CCOCC2)nc1)c1cc(F)ccc1F	-2	-2
Cc1ccc2[nH]c3c(c2c1)CCCC3NCc1ccc(Cl)cc1 (stereo unspecified)	73*	-4
CCOc1cc2c(c([N+](=O)[O-])c1)NC(c1ccccc1F)C1CC=CC21 (stereo unspecified)	95*	-2
Cc1cc2c(cc1C)N[C@]1(C[C@H]3CCCC(=O)N4CC[C@@H](C1)[C@@H]34)C(=NCc1ccccc1)N2	34	2
O=C(c1ccnc(-c2ccsc2)c1)N1CCOCC1	-4	-3
Cc1cccc(NC(=O)c2cncc(-c3ccc(F)cc3)c2)c1	6	-3
CC(=O)Nc1ccc(Nc2nc(-c3ccccc3)cs2)cc1	44	-2
O=[N+]([O-])c1ccc2cc(Br)c3ccccc3c2c1	/	2
COCCn1cc2c3c(cccc31)CN(C(=O)Cc1c(F)cccc1Cl)CC2	-3	0
Cc1cc(N2C(=O)C3C4C=CC(CC4)C3C2=O)c([N+](=O)[O-])cc1C (stereo unspecified)	1	0
COc1ccccc1NC(=O)N1CCc2[nH]cnc2C1c1ccccn1 (stereo unspecified)	36	-4
Cc1oc(C2CCN(C(=O)c3ccncc3)CC2)nc1C(=O)N1CCSCC1	-5	-3
O=[N+]([O-])c1ccccc1CN1CCC(O)CC1	-5	-8
COc1ccc(OC)c(C2Oc3c(OC)cccc3C3CC(c4cccs4)=NN32)c1 (stereo unspecified)	2	-13
COc1ccc(S(=O)(=O)Oc2ccc3c(c2)OC(=Cc2cc(OC)ccc2OC)C3=O)cc1	-2	0
Cc1cccc(C2=N[C@@H](CC(C)C)CO2)c1	-14	-4
COc1cccc(C=C2Oc3c(ccc4c3CN(Cc3ccco3)CO4)C2=O)c1	20	-32
CC(=O)c1ccc(-c2ccc([C@H]3[C@@H]4C=CCC[C@@]4(C)C(=O)N3Cc3ccccc3)c(F)c2)cc1	14	-6
O=C(Nc1nnc(SCc2cn3ccccc3n2)s1)c1cc(-c2ccco2)on1	-6	12
Cc1cc2[nH]c(C(=O)Nc3cccc(F)c3C)c(CN3CCOCC3)c2s1	12	11
SMILES	mHTT CaM bind	Pf apPOL block
Cc1cccc(CNC(=O)c2ccnc(-c3ccsc3)c2)c1	-11	-2
Cc1ccc2c(c1)nnc1nncn12	/	2
COc1cc(O)c(CN2CCCC2)c2oc(-c3ccccc3)cc(=O)c12	3	0
Cn1nc(C(=O)NCc2ccccc2)c2c1CCN(C(=O)COc1ccc(Cl)cc1)C2	87*	-7
COc1ccccc1NCc1ccc([N+](=O)[O-])s1	31	11
CN(C)c1cccc(C(=O)Nc2ccc3c(N4CCCC4)ncnc3c2)c1	58*	3
C=CCNC(=O)c1oc2ccc(S(=O)(=O)N3CCCCCC3)cc2c1C	-6	-10
Cc1ccc(-c2nc(C(=O)NCCc3ccccc3)cs2)n1C	99*	1
CCOC(=O)C1CCN(C(=O)C2CCN(c3ccncc3)CC2)CC1	-16	-4
COc1ccc(C2=NC3(CCCCCC3)N(CC(=O)Nc3ccc(Cl)cc3)C2=O)cc1	90*	-3
O=C(CN(C1CCCCC1)S(=O)(=O)c1ccccc1)N1CCCCCC1	2	46
Cc1nc(C(=O)NCCCN2CCCc3ccccc32)c(C)n1C1CCN(C)CC1	97*	-2
Cn1cc2c3c(cccc31)CN(C(=O)Cc1cccc(F)c1)CC2	53*	-1
COc1ccc(OC)c(C2Nc3ccc4ncccc4c3C3=C2C(=O)CC(C)(C)C3)c1 (stereo unspecified)	42	0
CCC1(CC)OC(c2cc(Cl)c(O)c(OC)c2)Nc2ccccc21 (stereo unspecified)	16	-1
Cc1ccc(CNc2ccc(-c3nc(-c4ccc(F)cc4)no3)cn2)o1	-4	2
O=C(CSC1CCCC1)NCCOc1ccc(-c2ccccn2)nn1	100*	-9
CCCCSc1nnc2n(CCCC)c(=O)c3sccc3n12	-7	3
c1cc(-c2n[nH]c(C3CCCN(Cc4ccc5cc[nH]c5c4)C3)n2)ccn1 (stereo unspecified)	53*	3
CCOc1cccc2cc(C(=O)Nc3nccs3)c(=Nc3ccc(OC)cc3)oc12	-6	-5
CC(=O)NCc1csc(C2CCN(C(=O)c3ccccc3Cl)CC2)n1	-9	-1
CC(C)(C)c1ccc(/C=C2\C(=O)Nc3ccc(Br)cc32)cc1	90*	-7
COC(=O)c1c(NC(=O)C(F)(F)F)sc2c1C(C(=O)OC)CC2 (stereo unspecified)	-2	/
COc1cc(C2CC(=O)Nc3n[nH]c(-c4ccccc4)c32)ccc1O (stereo unspecified)	54*	1
CN1CCCc2cc(C(CNC(=O)C34CC5CC(CC(C5)C3)C4)N3CCCC3)ccc21 (stereo unspecified)	34	5
SMILES	mHTT CaM bind	Pf apPOL block
COc1ccc(C)c2c1NC(c1ccc(Br)cc1)C1CC=CC21 (stereo unspecified)	72*	-7
Nc1cc(C2CCN(C(=O)Nc3ccccc3C(F)(F)F)CC2)no1	-11	-7
CC1Oc2ccccc2C2CC(c3ccccc3)=NN12 (stereo unspecified)	24	-2
Brc1csc(CN2CCc3nc(N4CCCC4)ncc3C2)c1	99*	6
N#CC1=C(N)n2c(s/c(=C\c3ccsc3)c2=O)=C(C#N)C1c1ccsc1 (stereo unspecified)	70*	-17
COc1cc(/C=C2\SC(=O)N(Cc3ccc(F)cc3)C2=O)c(Br)cc1O	75*	0
CC1=NOC(=O)/C1=C/c1ccc(-c2ccc3c(c2)COC3=O)o1	-1	-5
COc1cccc(C2=NC3(CCNCC3)NC(c3cc(Br)ccc3O)C2)c1 (stereo unspecified)	14	-7
COc1ccccc1Nc1nc(N)nc(C(F)(F)F)n1	-6	-4
O=C(Nc1cc(Cl)cc(Cl)c1)N1CCCN(Cc2ccccc2)CC1	/	-11
CN1c2ccccc2C(=O)NC12CCN(C(=O)NCCc1ccccc1)CC2	2	-7
Cn1nc(C(=O)NCc2ccc3c(c2)OCO3)c2c1CCN(C(=O)c1ccc(F)cc1)C2	51*	-14
O=C(O)c1ccc(N=Cc2cc(Br)ccc2O)cc1	1	1
CCN(C)c1ccc(/C=C2/C(=O)N(c3ccc(C)c(C)c3)N=C2C)cc1	58*	0
CC1=C(C(=O)Nc2ccccc2)C(c2ccc(N(C)C)cc2)n2ncnc2N1 (stereo unspecified)	9	-1
COc1cc(C2C=C(c3cccc(NC(C)=O)c3)Nc3ncnn32)cc(OC)c1OC (stereo unspecified)	-3	61*
